Test results from the supplement of paper PMC12350171.
Structures can show the parent of a compound that is named as a salt. A number with no mark means an inactive call.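 How the source made its calls: active = normalised median growth AUC below 0.1 of DMSO control; inactive = AUC 0.1 or higher.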

test system: P. vulgatus WT; test: growth AUC normalised to DMSO control (median) (fraction of control); higher = less growth inhibition, active = hit call of the paper; conditions: 20 µM
Outline: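 Area under the growth curve, calculated by the trapezoidal rule up to entry into stationary phase, was normalised to vehicle wells on the same plate. Strains had been passaged twice overnight without oxygen and then grown in mGAM in 96-well plates from OD578 0.01, each with an approved-drug library compound at 20 μM in 1% DMSO. OD578 was read hourly over 24 h in an anaerobic incubator, and the median of three biological replicates is given.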
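Further: active when median AUC fell below 0.1.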

Row | SMILES | growth AUC normalised to DMSO control
1 | O=C(NCC(O)CO)c1c(I)c(C(=O)NCC(O)CO)c(I)c(N(CCO)C(=O)CO)c1I (configuration not stated) [Ioversol] | 1.03
2 | CC(=O)CCCCn1c(=O)c2c(ncn2C)n(C)c1=O [Pentoxifylline] | 0.99
3 | COC(=O)Nc1nc2cc(C(=O)c3ccc(F)cc3)ccc2[nH]1 [Flubendazol] | 1.07
4 | CC(=O)N(CC(O)CO)c1c(I)c(C(=O)NCC(O)CO)c(I)c(C(=O)NCC(O)CO)c1I (configuration not stated) [Iohexol] | 0.978
5 | O=C(Nc1cccc2c(=O)cc(-c3nnn[nH]3)oc12)c1ccc(OCCCCc2ccccc2)cc1 [Pranlukast] | 0.957
6 | Cc1cccc(C)c1NC(=O)C1CCCCN1C (configuration not stated) [Mepivacaine hydrochloride] | 1.05
7 | CCn1cc(C(=O)O)c(=O)c2cnc(N3CCCC3)nc21 [Piromidic acid] | 1.03
8 | C[C@H](CCC(=O)O)[C@H]1CC[C@H]2[C@@H]3CC[C@@H]4C[C@H](O)CC[C@]4(C)[C@H]3CC[C@]12C [Lithocholic acid] | 1.03
9 | CS(=O)(=O)c1ccc([C@@H](O)[C@@H](CO)NC(=O)C(Cl)Cl)cc1 [Thiamphenicol] | 0.0102 (active)
10 | COC(=O)C1=C(C)NC(C)=C(C(=O)OC(C)C)C1c1cccc2nonc12 (configuration not stated) [Isradipine] | 1.05
11 | NS(=O)(=O)c1cc2c(cc1C(F)(F)F)NCNS2(=O)=O [Hydroflumethiazide] | 0.986
12 | CN(C)CCN(Cc1cccs1)c1ccccn1 [Methapyrilene hydrochloride] | 0.995
